{"source": "PubChem BioAssay (Tox21)", "note": "Inconclusive results are not listed. Entries that show only a call come without a potency. Values without a mark were called inactive. Calls of active or inactive are those of the source. Calls follow the shape of the dose curve; as a rule, active = well fitted cell-killing curve with a large enough effect in the repeat runs; inconclusive = weak or mixed curves, or effect the other way; inactive = flat fitted curve, though single readings scatter. Potency is read from the fitted curve at half-maximal effect.", "data": [{"assay": "qHTS RealTime-Glo MT Cell Viability Assay in HepG2 cells - 0 hour (AID 1224889); also: nearly all actives have a fitted effect of over 50% in size", "conditions": "RealTime-Glo luminescence; series mostly up to 76.8 µM", "source_text": "U.S. Tox21 Program National Center for Advancing Translational Sciences [NCATS] NIH Chemical Genomics Center [NCGC] U.S. Environmental Protection Agency [EPA] National Institutes of Environmental Health Sciences [NIEHS] National Toxicology Program [NTP] U.S. Food and Drug Administration [FDA] Tox21 Assay Overview: Measure of cell viability is critical in the cell-base assay. Analysis of cell viability is necessary for the characterization of cell responses to cytotoxic drugs and environmental stress. A RealTime-Glo MT Cell Viability Assay to monitor cell viability in real time of continues cell culture during 40 hours of compound treatment was used to screen Tox21 10K library compounds in HepG2 cells. The RealTime-Glo MT Cell Viability Assay is a nonlytic, homogeneous, bioluminescent method to measure cell viability in real time using a simple, plate-based method. The assay involves adding NanoLuc luciferase and a cell-permeant prosubstrate to cells in culture. Viable cells reduce the proprietary prosubstrate to generate a substrate for NanoLuc luciferase. This substrate diffuses from cells into the surrounding culture medium, where it is rapidly used by the NanoLuc Enzyme to produce a luminescent signal. The signal correlates with the number of viable cells, making the assay well suited for cytotoxicity studies.\nTox21 Assay Protocol Summary: The mixture of HepG2 cell suspension and reagents were dispensed at 600cells/6 ul/well in 1536-well tissue culture treated black solid bottom plates using a Multidrop dispenser. After the assay plates were incubated at a 37 C/5% CO2 incubator for 5 hours, 23 nL of compounds dissolved in DMSO, positive and negative controls was transferred to the assay plate by a pintool work station. The plates were incubated at 37 C for 40 hours. The luminescence intensity were measured at 0h, 8h, 16h, 24h, 32h and 40h time points using ViewLux plate reader during compound treatment.", "values": [{"smiles": "Nc1c(NC/C=C\\COc2cc(CN3CCCCC3)ccn2)c(=O)c1=O", "activity change, negative = cytotoxicity": "8.54% [at 15.8 µM]"}, {"smiles": "CCN(CCO)c1cccc(C)c1", "Potency": "inactive"}, {"smiles": "C[CH2][Ge]([Cl])([CH2]C)[CH2]C", "Potency": "inactive"}, {"smiles": "Cc1nc2ccccc2c(=O)o1", "Potency": "inactive"}, {"smiles": "CCCCCCCCCCC", "Potency": "inactive"}, {"smiles": "NS(=O)(=O)c1ccc(Cl)c(S(N)(=O)=O)c1", "Potency": "inactive"}, {"smiles": "CC(=O)OC(C)c1ccccc1", "note": "(stereo not given)", "Potency": "inactive"}, {"smiles": "Cc1ccc(S(=O)(=O)NC(=O)NC2CCCCCCC2)cc1", "Potency": "inactive"}, {"smiles": "CO[Si](CCCCl)(OC)OC", "Potency": "inactive"}, {"smiles": "CCC(C)(C)C1CCC(=O)CC1", "Potency": "inactive"}, {"smiles": "Cc1cccc(C(=O)O)c1[N+](=O)[O-]", "Potency": "inactive"}, {"smiles": "CCCCCCCCCCCCOC(C)=O", "Potency": "inactive"}, {"smiles": "Cc1cc(C)cc([N+](=O)[O-])c1", "Potency": "inactive"}, {"smiles": "SCCSCCS", "Potency": "inactive"}, {"smiles": "C=C[C@@H](C)CCC=C(C)C", "Potency": "inactive"}, {"smiles": "CC(C)(CO)[C@@H](O)C(=O)NCCCO", "Potency": "inactive"}, {"smiles": "Cc1cc(O)c2c(c1)C(=O)c1cccc(O)c1C2=O", "Potency": "inactive"}, {"smiles": "CC(=O)Nc1ncc([N+](=O)[O-])s1", "Potency": "inactive"}, {"smiles": "CN(C1CCCCC1)S(=O)(=O)c1ccccc1N", "Potency": "inactive"}, {"smiles": "Cc1ccccc1C", "Potency": "inactive"}, {"smiles": "O=C(O)c1ccccc1C(=O)OCc1ccccc1", "Potency": "inactive"}, {"smiles": "C[C@@H]1C[C@H]2[C@@H]3C[C@H](F)C4=CC(=O)C=C[C@]4(C)[C@@]3(F)[C@@H](O)C[C@]2(C)[C@@]1(O)C(=O)CO", "Potency": "21.3 µM (active)"}, {"smiles": "CN[C@@H]1[C@@H](O)[C@@H](O[C@@H]2[C@H](O)[C@H](O[C@H]3OC(CN)=CC[C@H]3N)[C@@H](N)C[C@H]2N)OCC1(C)O", "note": "(stereo not given in full)", "Potency": "inactive"}, {"smiles": "CC1CCC(C(C)(C)S)C(=O)C1", "note": "(stereo not given)", "Potency": "inactive"}, {"smiles": "COc1cc2c3cc1Oc1cc(ccc1O)C[C@@H]1c4c(cc(OC)c(O)c4Oc4ccc(cc4)C[C@@H]3N(C)CC2)CC[N+]1(C)C", "Potency": "inactive"}, {"smiles": "CCOC(=O)CC(CC(=O)OCC)(OC(C)=O)C(=O)OCC", "Potency": "inactive"}, {"smiles": "BrC/C=C/CBr", "activity change, negative = cytotoxicity": "4.43% [at 15.8 µM]"}, {"smiles": "CC1=NN(c2ccc(S(=O)(=O)O)cc2)C(=O)C1N=Nc1ccccc1", "note": "(stereo not given)", "Potency": "inactive"}, {"smiles": "CCC(C)N", "note": "(stereo not given)", "Potency": "inactive"}, {"smiles": "CC(C)(C)c1ccc(C=O)cc1", "Potency": "inactive"}, {"smiles": "O=C(O)c1c(Cl)ccc(Cl)c1Cl", "Potency": "inactive"}, {"smiles": "Cc1cccc(NC(=S)N(C)C)c1", "Potency": "inactive"}, {"smiles": "C=CCOc1c(Br)cc(C(C)(C)c2cc(Br)c(OCC=C)c(Br)c2)cc1Br", "Potency": "inactive"}, {"smiles": "CN[C@@H]1[C@H](O)[C@H](NC)[C@H]2O[C@@]3(O)C(=O)C[C@@H](C)O[C@H]3O[C@@H]2[C@H]1O", "Potency": "inactive"}, {"smiles": "CC(C)CCCCCCOC(=O)C1CCCCC1C(=O)OCCCCCCC(C)C", "note": "(stereo not given)", "Potency": "inactive"}, {"smiles": "O=C(COCCOCCOCC(=O)Nc1c(I)cc(I)c(C(=O)O)c1I)Nc1c(I)cc(I)c(C(=O)O)c1I", "Potency": "inactive"}, {"smiles": "Cc1ccccc1OCC1CO1", "note": "(stereo not given)", "Potency": "inactive"}, {"smiles": "Cn1c(=O)c2c(ncn2CC2OCCO2)n(C)c1=O", "Potency": "inactive"}, {"smiles": "C=CCOCC(CO)(COCC=C)COCC=C", "Potency": "inactive"}, {"smiles": "Oc1ccccc1Cc1ccccc1O", "Potency": "inactive"}]}]}
